Experimental data from PubChem BioAssay AID686978 (National Center for Advancing Translational Sciences (NCATS), 2013).
In all, about 420,000 compounds went through this assay and about 64,000 (15%) were called active. About 27% were inconclusive and are not listed. Calls come from the whole dose curve; as a rule, active = well fitted inhibition curve with a large enough effect; inconclusive = small, poorly fitted or top-dose-only effect; inactive = flat fitted curve, though single readings scatter. Only a sample is shown. A call without a number means that no potency is given here.

Experiment: qHTS for Inhibitors of human tyrosyl-DNA phosphodiesterase 1 (TDP1): qHTS in cells in absence of CPT; note: nearly all actives have a fitted effect of over 55% in size
Conditions: DT40 Tdp1-/- hTDP1 cells, no CPT, ATP luminescence, 48 h; activity change, negative = growth inhibition: at 46.2 µM (top of the series)
Summary of the method: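 A cellular qHTS used chicken DT40 cells lacking endogenous Tdp1 but carrying stably transfected human TDP1. Compounds were applied without camptothecin, and cell growth kinetics were judged by ATP-dependent luminescence after ≥48 hr.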
Potency is the fitted concentration of half-maximal effect.

Compound | Potency
Cc1[nH]n(-c2ccc(Cl)cc2)c(=O)c1/C=N/n1c(C)nc2ccccc2c1=O | 18.4 µM (active)
O=C(O)C1CCCN1c1nc(Cl)ccc1[N+](=O)[O-] (stereo not given) | inactive
CCOc1cc(-c2cc(-c3ccc(NC(C)=O)cc3)nc(N)c2C#N)ccc1O | 20.6 µM (active)
Cc1ccc(CN2CCN(c3ccccc3Cl)CC2)o1 | inactive
Cc1nc2ncnn2c(C)c1CCC(=O)N1CCN(C(=O)c2ccco2)CC1 | inactive
CC(C)c1nnc(NC(=O)C2CC(=O)N(CCc3ccc(F)cc3)C2)s1 (stereo not given) | inactive
CCOc1ncccc1C(=O)NNC(=O)c1cccc(S(=O)(=O)Nc2ccccc2OC)c1 | inactive
N#Cc1cc([N+](=O)[O-])ccc1NC(=O)COC(=O)c1cnccn1 | inactive
Cc1cc(O)c(C(c2ccccc2)N2CCN(c3ccccc3F)CC2)c(=O)n1Cc1ccco1 (stereo not given) | inactive
O=C(CSCc1ccc([N+](=O)[O-])cc1)NCCSCc1ccccc1 | inactive
O=C(NCCc1ccccc1)C(=O)NCC1OCCN1S(=O)(=O)c1cccs1 (stereo not given) | inactive
COC(=O)c1ccc(S(=O)(=O)N(CCO)Cc2ccccc2)n1C | inactive
Cc1ccccc1NC(=O)C(C)c1ccc(-c2ccccc2)c(F)c1 (stereo not given) | 16.4 µM (active)
CSc1ncc(C(=O)NCCCc2ccccc2)c(C)n1 | inactive
CCOC(=O)c1c(/N=C/c2cc(C)ccc2O)sc2c1CCC2 | inactive
COc1ccc(C2(c3ccc(OC)cc3)NC(=O)N(CC(=O)Nc3cc(C)on3)C2=O)cc1 | 16.4 µM (active)
CCOC(=O)Cn1c(=O)oc2cc(S(=O)(=O)NCC3CCCO3)ccc21 (stereo not given) | inactive
C=CCn1nc(C(=O)OCC)cc1-c1sc(NC(=O)c2ccccc2)nc1C | 20.6 µM (active)
COc1ccc(N2CC(C(=O)N[C@@H](C)C(=O)N3CCCCC3)CC2=O)cc1 (stereo not given in full) | inactive
Cc1nc2ccc(S(=O)(=O)NCC(=O)O)cc2s1 | inactive
O=S(=O)(N1CCCCC1)N1CCNCC1 | inactive
C[C@H](NC(=O)c1ccccc1)C(=O)OCC(=O)c1c[nH]c2ccccc12 | inactive
NC(=O)C1CCN(C(=O)c2ccc(F)c(S(=O)(=O)N3CCOCC3)c2)CC1 | inactive
Cc1cccc(NC(=O)CN2C(=O)c3ccccc3C2=O)c1C | inactive

Compound | Potency
COc1cc(-c2cccnc2)cc2c1OCCN(C(=O)Cc1csc(C)n1)C2 | inactive
O=C(NNC(=O)C1CCCC1)c1ccc(F)cc1 | inactive
Cc1ccc(-c2nc(Cn3c(=O)cc(-c4ccccc4)c4c(C)nn(C)c43)c(C)o2)cc1 | inactive
Cc1nn(CC(=O)Nc2nc3ccccc3s2)c(C)c1[N+](=O)[O-] | inactive
CC(=O)c1ccc(OCC(=O)N(C)C2CCS(=O)(=O)C2)cc1 (stereo not given) | inactive
O=C(CCS(=O)(=O)c1ccccc1Cl)Nc1ccc(S(=O)(=O)Nc2ncccn2)cc1 | inactive
O=C(CNS(=O)(=O)c1ccc2ccccc2c1)Nc1ccc(F)c(F)c1F | inactive
O=C(N=C1SC2CS(=O)(=O)CC2N1c1ccccc1)c1ccccc1 (stereo not given) | inactive
Cc1cc(CO)nn1-c1ccc([N+](=O)[O-])cc1 | inactive
O=C(O)CC(CC(=O)N1CCOCC1)c1ccccc1 (stereo not given) | inactive
COC(=O)c1sc(NC(=O)c2csc3c2CCCC3)nc1C | 23.1 µM (active)
Cc1ccc(OCC(=O)Nc2ccc(NC(=O)c3cccs3)cc2)c(C)c1 | inactive
O=S(=O)(Nc1ccc2cn[nH]c2c1)c1ccccc1 | inactive
CC(=O)Nc1ccc(Nc2nc3c(S(=O)(=O)c4ccc(C)c(C)c4)nnn3c3ccccc23)cc1 | inactive
CC1CC(=O)Nc2ccccc2N1S(=O)(=O)c1cccs1 (stereo not given) | inactive
Cc1cnc(C(=O)OCC(=O)Nc2ccc(Cl)cc2Cl)cn1 | inactive
COc1ccc(C(=O)c2c(C)oc3cc([N+](=O)[O-])c(O)c([N+](=O)[O-])c23)cc1 | inactive
CCc1ccccc1NC1c2ccccc2C(=O)N1c1cccnc1 (stereo not given) | inactive
CCOC(=O)N/N=C/c1cccnc1 | inactive
COc1ccc(/C=C(\NC(=O)c2ccccc2)C(=O)NCCN2CCOCC2)cc1OC | inactive
Cc1ccc(F)c(NC(=O)CCOc2ccccc2C)c1 | inactive
CCCCNC(=O)C[C@@H]1C[C@@]2(C(=O)OCC)CCC=C2N(Cc2ccco2)C1=O | inactive
O=C(O)c1ccc2c(c1)N(Cc1ccc(F)cc1)C(=O)c1ccccc1S2=O (stereo not given) | 14.6 µM (active)
CCSc1nc(C)nc2c1oc1ccccc12 | inactive

Compound | Potency
CCCCNC(=O)C1CCC(CNS(=O)(=O)c2ccc(NC(C)=O)cc2)CC1 (stereo not given) | inactive
CCCCN=C1N/C(=C\c2ccco2)C(=O)N1c1ccccc1 | 29.1 µM (active)
Cc1ccc2nc(-c3ccccc3)cc(C(=O)O)c2c1 | inactive
COc1ccccc1C(=O)COC(=O)COc1ccc(C#N)cc1 | inactive
O=C(O)CCn1c(Cc2ccccc2)nc2ccccc21 | inactive
Cc1ccc(S(=O)(=O)N2CCN(CC(=O)N/N=C/c3ccc(Br)s3)CC2)cc1 | 14.6 µM (active)
CC1=NN(C(C)C)C(=O)C1 | inactive
CCCNC(=O)C1(C)CCCN(C(=O)c2cccc(OC(C)=O)c2C)C1 (stereo not given) | inactive
CCCCn1c(N)c(N(CCOC)C(=O)c2cccc(S(=O)(=O)N3CCCCC3)c2)c(=O)[nH]c1=O | inactive
COc1cccc(CNC(=O)c2nnn(CC(=O)Nc3cc(Cl)ccc3C)c2N)c1 | inactive
Cc1c(C=O)c2ccccn2c1C(=O)c1ccncc1 | inactive
Cc1ccc(-c2cc(=O)c3ccc(F)cc3[nH]2)cc1 | 13 µM (active)
O=c1ccn([C@@H]2O[C@H](CNS(=O)(=O)c3cc4ccccc4s3)[C@@H](O)[C@H]2O)c(=O)[nH]1 | inactive
CCSC(C)CC1C/C(=N/O)c2c(C)noc2C1 (stereo not given) | inactive
COc1ccc(/C=C(/NC(=O)c2ccccc2)C(=O)Nc2cccc(C(=O)O)c2)cc1 | inactive
COc1ccc(CNC(=O)CN2C(=O)NC3(CCCc4sccc43)C2=O)cc1 (stereo not given) | inactive
Cc1cc(C)n(-c2ccc(Cl)c(C(=O)O)n2)n1 | inactive
COc1ccccc1C(c1nnnn1CC1CCCO1)N1CCN(c2ccccc2)CC1 (stereo not given) | inactive
CCOC(=O)/C(C#N)=C\c1c(C)cc(C)c(COC(C)=O)c1C | inactive
CCOC(=O)N1CCN(C(=O)C(=O)Nc2sc3c(c2C#N)CC(C)(C)OC3)CC1 | inactive
Cc1ccc(S(=O)(=O)N(Cc2nc(-c3ccc(Cl)cc3)no2)C2CCCCC2)cc1 | 16.4 µM (active)
CC1c2nc3ccccc3n2C(CC(=O)NCCCN2CCOCC2)C(=O)N1Cc1ccccc1 (stereo not given) | inactive
